SMILES strings stand for the structures. In all, about 65,000 compounds went through this assay and about 2,100 (3.2%) showed an effect of 50% or more. The median lay at about -52%. The entries come from a sample that favours strong results as a whole.

The test deals with Plasmodium falciparum. As to the kind of experiment: Screen against P. falciparum Asexual Blood Stage (ABS), at 5uM. It counts as functional, Dd2. The conditions noted are these: tested at 5 uM.
Regarding `C[C@@H]1CN(C(=O)c2nc3ccc(Cl)cn3c2-c2ncc[nH]2)C[C@H](C)O1`, the INHIBITION is on record as 49.4%. With `Cc1cc(-c2cc(S(=O)(=O)N3C[C@H](C4CC4)[C@@H](N)C3)c(C)s2)[nH]n1`, the INHIBITION worked out at 62.6%. Regarding `Cc1csc(N2CCCN(c3cc(C)nc(C)c3C#N)CC2)n1`, the INHIBITION is -45.8%. In the case of `c1cnnc(N2CCCC2CNCc2nc3ccccc3o2)c1` (configuration not stated), the INHIBITION was -31.6%. Turning to `Cc1nc(-c2ccc(F)cc2)cc(C2CCNCC2)n1`, the INHIBITION was -33.4%. Turning to `CCC(C)NC(=O)NCCC(=O)N1CCN(c2ccccn2)CC1` (configuration not stated), the INHIBITION is -15.2%. With `O[C@H]1CC[C@@H](Cc2cc(-c3ccc(F)cc3)on2)O[C@@H]1CNCC1CC1`, the INHIBITION was determined as 63.5%. For `O=C(c1ccc2[nH]ccc2c1)N1CCn2cc(CN3CCCC3)nc2C1`, the INHIBITION is given as -38.2%. For `COc1ccc(C(C)NCc2c[nH]nc2C)cc1OC` (configuration not stated), the INHIBITION is -59.7%. Take `Cc1ccc(CN2CCC3(CC(=O)N(c4ccc5c(c4)OCO5)C3)C2)o1` (configuration not stated): the INHIBITION is -11.7%.

Turning to `CN1CCN(C2COC3(CCN(Cc4ccsc4)CC3)C2)CC1` (configuration not stated), the INHIBITION is -10.7%. With `Cc1ccc(S(=O)(=O)c2ncccc2CN2CCN(CCO)CC2)cc1` the figure was -44.3%.

On to `Cc1cnn(CC2CCCN2Cc2nc3ccccc3nc2C)c1` (configuration not stated), for which the INHIBITION was -88.9%. Regarding `Cc1ccc(Nc2nccc(C3CCCN(CC(=O)N(C)C)C3)n2)nc1` (configuration not stated), the INHIBITION is given as -3.51%.

As to `COc1ncccc1CNC(=O)c1c(C)oc(C)c1C`, the INHIBITION is reported as 32.4%. With `CN1CCCc2cc(-c3cncn3CC(=O)NC(C)(C)C)ccc21`, the INHIBITION is reported as -38.6%. Consider `CC(=O)N(c1ccc(C)cc1)c1nc(CN2CCCCC2C)cs1` (configuration not stated), for which the INHIBITION was 61.8%. In the case of `Nc1nccnc1CC1CCCN(Cc2cccc3[nH]ccc23)C1` (configuration not stated), the INHIBITION is given as 19.4%.

In the case of `CC(C)(C(=O)NCC1CCN(Cc2ncc[nH]2)C1)c1ccccc1` (configuration not stated), the INHIBITION is -15.4%.

For the compound `COc1ccccc1CCN1CCCC(CN(C)Cc2cc(C)n[nH]2)C1` (configuration not stated), the INHIBITION stood at 55.5%. As to `COc1cc(C(C)=O)ccc1OCCNCc1ccco1`, the INHIBITION was 1.68%. For the compound `CNC(=O)C1(c2cnccn2)CCCN1C(=O)c1cccc(C)n1` (configuration not stated), the INHIBITION is on record as -80.1%. In the case of `CC(C)NC(=O)CCN1CCCC1c1cccc2c1OCCO2` (configuration not stated), the INHIBITION is 53.4%. Turning to `Cc1[nH]c2ccc(CNc3cc(C(=O)NC(C)C)ccn3)cc2c1C`, the INHIBITION is on record as -115%. For `Cc1ccccc1C(=O)N1Cc2c(Cn3ccnc3)nn(C)c2C1`, the INHIBITION was -35.3%. Consider `CN(C)CC(=O)N1CCC2(CCc3ccc(-c4ccncc4)cc32)CC1`, for which the INHIBITION was -41.7%. With `Cc1noc(C)c1C(=O)N1Cc2ncn(C)c2C(COCC2CC2)C1` (configuration not stated) the figure was -98.5%; with `COc1ccc(CN2CCC(C(N)=O)C2)c(Br)c1OC` (configuration not stated), -93.4%; with `Cc1noc(C)c1CN1CCCCC1CCc1ccc(O)cc1` (configuration not stated), 51.5%. As for `Cn1cc(NS(=O)(=O)c2ccc3c(c2)CCCC3)ccc1=O`, the INHIBITION is reported as -133%. As to `c1cc(-c2nc(C3CCN(Cc4ccsc4)CC3)no2)ccn1`, the INHIBITION is given as -4.11%. `COCC1CCN(c2ccnc3ccsc23)C1` (configuration not stated): the INHIBITION is recorded as 45.4%. Regarding `CN(C)c1ccc(C(=O)N2CCC(c3cc4ncccc4[nH]3)CC2)cc1`, the INHIBITION came to 55.6%. `Fc1ccc(CN2CCCN(Cc3cscn3)CC2)cc1`: the INHIBITION is 43.6%. As for `c1cnn(CC2CCCN2c2ncnc3ccsc23)c1` (configuration not stated), the INHIBITION is given as -122%.

Turning to `COCc1cccc(CNCc2c(C(C)C)nn(C)c2N(C)C)c1`, the INHIBITION is on record as 36.5%. With `CN(Cc1nnc(C2CC2)n1C)S(=O)(=O)c1ccccc1C#N`, the INHIBITION is on record as -108%. `CCCc1cnc(C)nc1N1CCC(Cn2cc(CO)nn2)CC1`: the INHIBITION turned out to be -65.7%. Take `CSc1ccc(CNC(c2ccccc2F)c2nccn2C)cc1` (configuration not stated): the INHIBITION is -98%.

For the compound `O=C1CCC2(CCN(c3cccc(C(F)(F)F)n3)CC2)CN1CCO`, the INHIBITION is given as -33.7%. Regarding `c1ccc(OCCCNCc2cccs2)nc1`, the INHIBITION is 19.1%. With `COCC1CC2(CCN(Cc3nccs3)CC2)CN1Cc1ccccn1` (configuration not stated) the figure was 1.23%; with `COc1c(CNCc2cccnc2N2CCN(C)CC2)c(C)nn1C`, -95.3%. As to `CN(C)C(=O)CN1C[C@H]2CC[C@@H](C1)N(Cc1cccc(Cl)c1Cl)C2`, the INHIBITION is 30.9%. `COc1cccc(CCC(=O)N2CCCCC2Cn2cccn2)c1` (configuration not stated): the INHIBITION stood at -136%. In the case of `Cn1nc(C(=O)NCc2cccnc2)c2c1CCS(=O)(=O)C2`, the INHIBITION stood at -148%. With `Cc1cc(C(=O)N2CCCC(n3cncn3)C2)no1` (configuration not stated), the INHIBITION stood at 66.7%. The figure for `CN(C)c1ccc(C(=O)NCc2cccnc2-n2cncn2)cc1F` is -20.3%; for `Cc1nc(CN2CCCC(N(C)CCc3ccncc3)C2)no1` (configuration not stated) it is -138%; for `Cc1cccc(-c2nccnc2C2CCN(C)CC2)c1C` it is 54.2%.

`CCC(C(=O)N1CCS(=O)(=O)CC1)n1cccn1` (configuration not stated): the INHIBITION is -77.5%. Turning to `COc1cc(CNCC2CNc3ccnn3C2)ccn1` (configuration not stated), the INHIBITION is -129%.

Source of the values: ChEMBL document CHEMBL4513216, “Probing the Open Global Health Chemical Diversity Library for Multistage-Active Starting Points for Next-Generation Antimalarials” (ACS Infect Dis, 2020).
